# Bioassay records as filed in PubChem BioAssay.
# Most compounds without a hit are left out; they make up all but 3.2% or so of the library.
# CHT allo act = allosterically activates the human high affinity choline transporter | Q9GZV3 | CHT-expressing cells, membrane potential dye, choline EC20; active compounds read high; LV-AA mutant CHT in HEK293 cells | B-score at 10 µM | 310,000 tested, 0.49% active | AID 488977;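 active = initial fluorescence not abnormally high and integrated response B-score, plate-corrected, over 3 SD above library mean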
# TMEM16A inh = mouse TMEM16A channel inhibition, primary screen; normalized B-score (activity score, 25-100; higher = stronger inhibition) at 10 µM; Q8BHY3; 310,000 tested, 1.2% active; HEK293 TMEM16A/YFP iodide influx fluorescence, ionomycin;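 active = ratio plate-corrected score three or more library SD toward inhibition, starting fluorescence score within five deviations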;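 note: score derived from kinetic fluorescence span divided by baseline fluorescence per well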
# Kir21 block = blocks the mouse Kir2.1 inward-rectifier potassium channel | AID 1672 | B-score at 10 µM | P35561 | 310,000 tested, 0.85% active | HEK293-Kir2.1, FluxOR thallium flux fluorescence; active compounds read low;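 active = fluorescence ratio B-score at or below minus 3 SD of library scores, with starting-brightness B-score within 2 SD, cut at about -4.2 in these data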;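 note: channel flux triggered by added potassium and thallium sulfate stimulus; B-score of peak minus minimum fluorescence over baseline after thallium stimulus; more negative B-score means stronger Kir2.1 block with less thallium influx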
# Target sequence (P35561 whole entry, looked up): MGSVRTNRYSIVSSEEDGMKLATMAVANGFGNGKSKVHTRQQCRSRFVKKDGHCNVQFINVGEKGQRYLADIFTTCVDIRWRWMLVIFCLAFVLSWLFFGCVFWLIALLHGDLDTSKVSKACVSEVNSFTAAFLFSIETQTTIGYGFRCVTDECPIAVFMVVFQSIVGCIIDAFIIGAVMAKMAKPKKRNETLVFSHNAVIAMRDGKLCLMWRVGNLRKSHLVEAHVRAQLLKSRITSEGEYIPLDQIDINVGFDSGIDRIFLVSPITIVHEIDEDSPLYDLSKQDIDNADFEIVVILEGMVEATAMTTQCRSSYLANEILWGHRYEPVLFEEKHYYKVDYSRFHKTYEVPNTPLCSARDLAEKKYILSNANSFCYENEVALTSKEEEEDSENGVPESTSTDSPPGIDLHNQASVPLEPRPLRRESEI
# Rce1 inh = yeast Ras-converting enzyme inhibition; Q03530; AID 2563; calls only; 290,000 tested, 0.27% active; yeast membranes, quenched prenylated peptide cleavage fluorescence;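 active = fall in fluorescence gain of 50% or more versus controls, with final raw signal at or below 3038400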
# CHT inh = inhibitors of human choline transporter CHT | B-score at 10 µM | AID 488975 | 310,000 tested, 0.86% active | CHT-expressing cells, membrane potential dye, choline response; active compounds read low | Q9GZV3;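 active = B-score over 3 SD under the library average, and starting fluorescence ratio not unusually high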;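 note: choline stimulus applied at its EC90 after an EC20 pre-addition; B-score computed on integrated fluorescence ratio after choline addition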
# TMEM16A act = mouse TMEM16A channel activation, primary screen. Q8BHY3. HEK293 TMEM16A/YFP-H148Q/I152L, iodide quench fluorescence; active compounds read low. B-score at 10 µM. 340,000 tested, 0.3% active. AID 623877;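 active = fluorescence-ratio B-score plate-corrected deviation score at least 3 library SD below zero, with starting fluorescence score within 5 deviations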;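 note: channel opened by trigger with iodide after compound preincubation; score built on the fluorescence ratio of max minus min over baseline; more negative score means more quench and so TMEM16A activation or potentiation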
# A number is an active result; . = inactive; / = not tested or not shown; + = active, no number.
SMILES,CHT allo act,TMEM16A inh,Kir21 block,Rce1 inh,CHT inh,TMEM16A act
Cc1ccc(-c2nnc(CCC(=O)N(C)Cc3nccs3)o2)s1,.,.,.,.,.,.
O=C(Nc1ccccc1Cl)c1ccc(COc2ccc3c(c2)CCC3)cc1,.,.,.,.,.,-7.4
COc1ccc(CCN2CCC(Nc3nc4ccccc4n3Cc3ccc(F)cc3)CC2)cc1,.,.,-6.8,.,.,.
CCN(CC)CCNC(=O)CCN1N=C(c2ccccc2)CCC1=O,.,.,.,.,.,.
CC(C)(C)NC(=O)COc1ccc(CNn2nnnc2N)cc1,.,.,.,/,.,.
CCOc1ccc(CNc2nc3ccccc3n2CCN2CCOCC2)cc1,.,.,.,.,.,.
COc1ccc(NC2CCCN(C(=O)CCN3Cc4ccccc4C3=O)C2)cc1 (stereo not drawn),.,.,.,.,.,.
Cc1cccc(NC(=O)C2CCCN2S(=O)(=O)c2ccc3c(c2)n(C)c(=O)c(=O)n3C)c1 (stereo not drawn),.,.,.,.,.,.
COC(=O)CN(c1nc(C)c(Br)c(OC)n1)S(=O)(=O)c1ccccc1,.,.,-5.5,.,.,.
COc1ccc(Cl)cc1NC(=S)NCCc1ccc(F)cc1,.,.,-4.64,.,.,.
Cc1cccc(OCC(=O)O/N=C(\N)Cc2ccc(Cl)cc2)c1,.,.,.,.,.,.
CCn1c(SCCN2CCCCC2)nc2c1c(=O)n(C)c(=O)n2C,/,/,/,/,/,.
CCCCN(C)S(=O)(=O)c1cc2c(cc1Br)CCN2C(=O)C1CC1,/,/,/,/,/,.
Cc1ccc(C)c(N2CCN(c3ncnc4c3cnn4-c3ccccc3)CC2)c1,/,/,/,/,/,.
OC(CNCCC1C=Nc2ccccc21)Cn1c2ccc(Cl)cc2c2cc(Cl)ccc21 (stereo not drawn),.,.,.,+,.,.
COC(=O)c1c[nH]c(=S)n1Cc1ccccc1,/,/,/,/,/,-5.44
Cc1ccc(OCc2nnc(SCc3nc4ccccc4[nH]3)n2Cc2ccco2)cc1,.,100,.,.,.,.
CCN(c1ccccc1)S(=O)(=O)c1ccc2ccccc2c1,.,.,.,.,.,.
Cc1nccn1-c1ccc(C=O)cc1,.,.,.,.,.,.
CC1(O)CC(C)(C)C(C#N)C(=O)N1 (stereo not drawn),/,/,/,/,/,.
C=CCn1c(O)c(N=NC(=S)Nc2cccc(OC)c2)c2ccccc21,.,.,.,.,.,.
CCOc1ncccc1C(=O)Nc1ccc(C)cn1,.,.,.,.,.,.
O=C(NC(Cc1ccccc1)C(=O)O)c1ccco1 (stereo not drawn),.,.,.,.,.,.
COc1ccc(C(C)=O)cc1CSC(=N)N,.,.,.,.,.,.
CCOC(=O)c1cnn(-c2ccccc2)c1NC(=O)c1ccc(C)cc1,.,25,.,.,.,.
SMILES,CHT allo act,TMEM16A inh,Kir21 block,Rce1 inh,CHT inh,TMEM16A act
O=C(NCc1ccc2c(c1)OCO2)C1CCN(S(=O)(=O)c2ccc(Br)s2)CC1,.,.,.,.,.,-6.9
Cc1noc(C)c1CSCC(=O)N1CCN(c2ccc([N+](=O)[O-])cc2)CC1,.,25,.,.,.,.
COC(c1ccccc1)c1c(-c2ccccc2)nn(C)c1Cl (stereo not drawn),.,.,-4.84,.,.,.
OCC1(CCCc2ccccc2)CCN(Cc2ccc(F)cc2)CC1,.,.,-6.2,.,.,.
CC1=CCC2C(=O)N(c3ccc(OC(=O)c4ccco4)cc3)C(=O)C2C1 (stereo not drawn),.,.,-7.9,.,.,.
O=C(Nc1ccc(Br)cc1)C1CCN(c2cnccn2)CC1,.,.,.,.,.,.
CC(=O)Nc1ccc(NC(=O)c2nc(-c3ccccc3)oc2C)cc1,.,.,.,.,.,.
CC1CCCN(S(=O)(=O)c2ccc3c(c2)n(C)c(=O)c(=O)n3C)C1 (stereo not drawn),.,.,.,.,.,.
O=C(CN1CCCCC1)Nc1nc(-c2ccc(F)c(F)c2)cs1,.,.,.,/,.,.
CC1(C)CC(=O)C(C(c2ccncc2)C2C(=O)CC(C)(C)CC2=O)C(=O)C1,.,.,.,.,.,-14
CCOC(=O)C1=C(C)NC(C)=C(C(=O)OCC)C1C(=O)OCC(=O)N(C)C,.,.,.,.,.,.
O=C(CCS(=O)(=O)c1ccc(Br)cc1)NCc1ccc(F)cc1,.,.,.,.,.,.
CCOC(=O)C(Sc1n[nH]c(N)n1)c1ccccc1 (stereo not drawn),.,25,.,.,.,.
COc1ccc(/C=N/N(C(C)=O)c2nc(-c3ccc(C)cc3)cs2)cc1,.,.,.,.,.,-7.2
COc1ccc(Cl)cc1NC(=S)NCCc1ccc(S(N)(=O)=O)cc1,.,.,.,.,.,-6.17
c1ccc(C[C@H]2CN=C(Nc3ccccc3)N2CCCC2CCCC2)cc1,.,.,-5.6,.,.,.
Cc1cc(Nc2ccc(Cl)cc2)nc(NCc2ccccc2)n1,.,.,-7,.,.,.
CCOC(=O)c1c(NC(=O)C(NCCN(C)C)c2ccccc2)sc2c1CCCC2 (stereo not drawn),.,.,-6.22,.,.,.
CCCCc1nc2cc(C(=O)N3CCCCC3CCNC(C)=O)ccc2o1 (stereo not drawn),.,.,.,.,.,.
CC(=O)Nc1sc(C)c(C)c1C(=O)OCC(=O)NCc1ccc(F)cc1,/,/,/,/,/,.
O=C(COC(=O)C1(c2ccc(Cl)cc2)CCCC1)Nc1ncc(C(F)(F)F)cc1Cl,.,100,.,.,.,.
Cc1ccc(S(=O)(=O)C(C)C(=O)c2ccc3c(c2)OCCO3)cc1 (stereo not drawn),.,.,-4.3,.,.,.
O=c1c(Cc2c(F)cccc2Cl)c(O)ccn1CCc1c[nH]c2ccccc12,.,.,.,.,.,.
Cc1ccc(-n2c(-c3ccc(Br)cc3)c[n+]3c2CCc2ccc4cccnc4c2-3)cc1,.,100,-14,.,.,.
CCOC(=O)Cc1csc(NC(=O)c2ccc(Br)cc2)n1,.,.,.,.,.,.
O=C(CN1C(=O)NC2NC(=O)NC21)N/N=C/c1ccc(F)cc1 (stereo not drawn),.,.,.,.,.,-7.5
C=CCOc1ccc(CNn2nnnc2N)cc1,.,.,.,.,.,-14
CCCN(CCC)S(=O)(=O)c1ccc(C(=O)Nc2nnc(-c3cc(OC)cc(OC)c3)o2)cc1,.,100,.,.,.,.
CCc1cc2c(=O)n(-c3ccccc3)c(=S)[nH]c2s1,.,25,.,.,.,.
COc1ccc(NC(=O)CCCOc2ccc(Cl)c(C)c2)cc1S(=O)(=O)N1CCOCC1,/,/,/,/,/,.
